Among the data in PubChem BioAssay (NCATS) are outcome values, retold here.

Records with an inconclusive call do not appear. Activity calls are given as the source filed them. The call rests on the fitted dose curve; in most records, active means well fitted inhibition curve with a large enough effect; inconclusive means small, poorly fitted or top-dose-only effect; inactive means no such curve, though single readings can be large or run the other way.

This experiment can be described thus: Counterscreen for APE1 Inhibitors: Fluorescent Dye Displacement Validation Assay (AID 1707). To be noted: fluorescent dye displacement from DNA; series mostly up to 57.1 µM. The procedure, abridged: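 Thiazole Orange displacement from dsDNA: 250 nM ThO with 50 nM TAMRA-labelled abasic-site (tetrahydrofuran) duplex in 50 mM Tris-HCl pH7.5, 50mM NaCl, 2 mM MgCl2, 0.01% Tween-20. Loss of endpoint fluorescence (ex 480 nm, em 540 nm) flags DNA binders.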
Background: The purpose of a counterscreen is to sort out artefacts and off-target activity.
In the case of `Brc1c(NC2=NCCN2)ccc2nccnc12`, the result was inactive.
With `C[N+](C)(C)CCOC(=O)CCC(=O)OCC[N+](C)(C)C`, the result was inactive.
The entry for `O=C1CC2(CCCC2)CC(=O)N1CCCCN1CCN(c2ncccn2)CC1` is “inactive”; for `CN(C)C(=O)Oc1cccc([N+](C)(C)C)c1` it is “inactive”.
For `NS(=O)(=O)c1cc2c(cc1Cl)NC(C1CC3C=CC1C3)NS2(=O)=O` (centres undefined), the molecule was called inactive.
The entry for `Cc1nnc(SCC2=C(C(=O)O)N3C(=O)[C@@H](NC(=O)Cn4cnnn4)[C@H]3SC2)s1` is “inactive”; for `C[C@]12CCC(=O)C=C1CC[C@@H]1[C@@H]2C(=O)C[C@@]2(C)[C@H]1CC[C@]2(O)C(=O)CO` it is “inactive”; for `NC(=O)c1ncn([C@@H]2O[C@H](CO)[C@@H](O)[C@H]2O)c1O` it is “inactive”.
On to `CCc1cccc(N(C)C(N)=Nc2cccc3ccccc23)c1`, for which the call was inactive.
The same measure for `CCCNC(C)C(=O)Nc1ccccc1C` (centres undefined): “inactive”.
The same measure for `COCCCC/C(=N\OCCN)c1ccc(C(F)(F)F)cc1`: “inactive”.
The entry for `Nc1ncn([C@@H]2O[C@H](CO)[C@@H](O)[C@H]2O)c(=O)n1` is “inactive”.
In the case of `C[C@]12C=CC(=O)C=C1CC[C@H]1[C@@H]3C[C@@H](O)[C@](O)(C(=O)CO)[C@@]3(C)C[C@H](O)[C@@]12F`, the outcome was inactive.
The entry for `CCC(=O)c1ccc2c(c1)N(CCCN(C)C)c1ccccc1S2` is “inactive”; for `NC(N)=N/N=C/c1c(Cl)cccc1Cl` it is “inactive”; for `C[C@H](CS)C(=O)N1CCC[C@H]1C(=O)O` it is “inactive”.
In the case of `CN(C)CC[C@@H](c1ccc(Br)cc1)c1ccccn1`, the molecule was called inactive.
Take `COc1ccc([C@@H]2Sc3ccccc3N(CCN(C)C)C(=O)[C@@H]2OC(C)=O)cc1`: the outcome was inactive.
The entry for `CC(=O)OCC1=C(C(=O)O)N2C(=O)[C@@H](NC(=O)Cc3cccs3)[C@H]2SC1` is “inactive”.
Turning to `CCOC(=O)C1=C(C)NC(C)=C(C(=O)OC)C1c1cccc(Cl)c1Cl` (centres undefined), the call was inactive.
The same measure for `CN(C)C/C=C(/c1ccc(Br)cc1)c1cccnc1`: “inactive”; for `CNCCCN1c2ccccc2CCc2ccccc21`: “inactive”.
Consider `CSc1ccc(C(=O)c2[nH]c(=O)[nH]c2C)cc1`, for which the call was inactive.
On to `Cc1nc2c([nH]1)c(=O)n(C)c(=O)n2Cc1ccco1`, for which the molecule was classed as inactive.
With `C(=C\c1ccccc1)/CN1CCN(C(c2ccccc2)c2ccccc2)CC1`, the molecule was called inactive.
In the case of `CN(C)C(=O)Oc1ccc[n+](C)c1`, the molecule was called inactive.
Turning to `CC(C)(C)NCC(O)c1cc(O)cc(O)c1` (centres undefined), the molecule was called inactive.
Consider `OCCN1CCN(CC/C=C2/c3ccccc3Sc3ccc(C(F)(F)F)cc32)CC1`, for which the result was inactive.
Turning to `O=C(CCCN1CCC(O)(c2cccc(C(F)(F)F)c2)CC1)c1ccc(F)cc1`, the molecule was classed as inactive.
